# In PubChem BioAssay AID1508622 (National Center for Advancing Translational Sciences (NCATS), 2021):
# A number with no mark means an inactive call. Activity calls are given as the source filed them. Calls come from the whole dose curve; as a rule, active = well fitted activation curve with a large enough effect; inconclusive = small, poorly fitted or top-dose-only effect; inactive = no such curve, though single readings can be large or run the other way.
# Test: Confirmatory qHTS for Identification of Small Molecule Activators of Huntingtin-Antisense Promoter Activity
# Details: HEK293 HTT-AS promoter firefly luciferase reporter, 24 h; series mostly up to 57.5 µM; activity change, positive = activation: at the top concentration
# Outline: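 Activity normalized between vehicle control (0%) and zero RLU (-100%) from firefly luminescence (Dual-Glo). Compounds, up to 57.5 uM final, incubated 24 h at 37C on HEK293 reporter cells plated 24 h earlier.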
# Potency is the fitted concentration of half-maximal effect.
SMILES,"activity change, positive = activation",Potency
O=C(CCc1cn(Cc2ccc(F)cc2)c2ccccc12)NC1CCCCC1,-18.1%,–
CCOC(=O)c1cc(-c2ccc(F)cc2)n(CCC(=O)NCCc2ccc(C)cc2)c1C,-9.24%,–
O=C(NCc1cccc(Cl)c1)C1CCCN(c2nn3cc(-c4ccc(F)cc4)nc3s2)C1 (stereo not drawn),-56.7%,–
CC(C)Cc1ccc(S(=O)(=O)Nc2ccc3[nH]c(=O)[nH]c3c2)cc1,-68.6%,–
Cc1cc(C)cc(OCCn2c(C3CC(=O)N(c4ccccc4Cl)C3)nc3ccccc32)c1 (stereo not drawn),-37.7%,–
CC(=O)N1CCCc2cc(S(=O)(=O)N(C)CC(=O)Nc3ccc(Cl)cc3C)ccc21,-44.5%,–
Cc1ccc(NCc2cccn2-c2nnc(N3CCC(C(=O)NCCC(C)C)CC3)s2)cc1,-47.9%,–
Cc1ccc2nc(SCc3nc(-c4ccccc4C)no3)[nH]c2c1,-60.4%,–
COc1cc(NS(=O)(=O)c2ccc(-c3cc(C)no3)cc2)cc(OC)c1,-94%,–
O=c1c(-c2ccc(O)cc2)coc2cc(O)ccc12,–,8.49 µM (active)
C#CCOc1ccc(-c2nnc(Nc3cccc(C)c3)c3ccccc23)cc1,-44.5%,–
COc1ccc(NC(=O)Cn2c(=O)oc3cc(S(=O)(=O)N4CCCCCC4)ccc32)cc1OC,-69%,–
COc1cc(CN2CCc3nc(N4CCN(c5ccccc5F)CC4)ncc3C2)ccc1OC(C)C,-71.5%,–
O=S(=O)(NCc1ccc(F)cc1)c1ccc(N2CCCCS2(=O)=O)cc1,-83.7%,–
CCn1c(SCc2cccc(Br)c2)nnc1-c1nonc1NC(C)=O,-50.3%,–
COc1ccccc1N=c1scc(-c2ccc(S(=O)(=O)N3CCCC3)cc2)n1C,-78%,–
O=C(Cn1c(=O)oc2cc(S(=O)(=O)N3CCCCC3)ccc21)NCc1ccc(F)cc1,-27.8%,–
CCN(CC)CCNC(=O)c1c(C)[nH]c(C=C2C(=O)Nc3ccc(F)cc32)c1C,0.416% [at 115 µM],–
CCc1ccc(NC(=O)c2ccc(F)c(S(=O)(=O)NCCc3ccc(OC)c(OC)c3)c2)cc1,-35.1%,–

SMILES,"activity change, positive = activation",Potency
CCc1c(C)sc2c1CCN(Cc1ccc(F)cc1)C2c1ccccc1 (stereo not drawn),-9.25%,–
CC(=O)N1CCCc2cc(S(=O)(=O)N3CCN(c4ccccc4F)CC3)ccc21,-37%,–
O=C(CN1CCCN(S(=O)(=O)c2ccc(Br)cc2)CC1)Nc1cccc(C(F)(F)F)c1,-31.7%,–
COc1ccc(OC)c(CNS(=O)(=O)c2ccc3[nH]c4c(c3c2)CCCCC4)c1,-83.3%,–
Cc1cc(NC(=O)CN(C)S(=O)(=O)c2ccc3c(c2)CCC(=O)N3)ccc1Br,-43.3%,–
COc1ccc(NS(=O)(=O)c2ccc3c(c2)CCN3C(=O)C2CC2)cc1OC,-96.5%,–
CCc1ccc(NC(=O)c2ccc(F)c(S(=O)(=O)N3CCN(c4cc(C)ccc4C)CC3)c2)cc1,-15.1%,–
Cc1ccc(SCc2nc(-c3ccc(C(=O)NCC(C)c4ccccc4)cc3)oc2C)cc1 (stereo not drawn),-29.4%,–
O=C1C2=C(Nc3ccccc3SC2c2ccc(C(F)(F)F)cc2)c2ccccc21 (stereo not drawn),-61.3%,–
CCN(CCCNC(=O)CSc1cc(=O)n(CC)c2ccccc12)c1ccccc1,-10.4%,–
CCC1=C(c2ccc(C)cc2)S(=O)(=O)N=C1N1CCC(C(=O)NCCc2ccc(Cl)cc2)CC1,-68.7%,–
CSc1ccc(CCNC(=O)c2ccc(CS(=O)(=O)c3ccc(Br)cc3)o2)cc1,-30.2%,–
COc1ccc(CNC(=O)Nc2ccc3c(c2)N(C)C(=O)c2ccccc2S3)cc1OC,-38.8%,–
Cc1oc(-c2ccc(C(=O)NCc3ccc(Cl)cc3)cc2)nc1CS(=O)(=O)c1ccccc1,-20%,–
CC1=C(C(=O)Nc2ccc(Cl)cc2)C(c2ccccc2C)n2ncc(C(=O)Nc3ccc(C)cc3)c2N1 (stereo not drawn),-22.7%,–
COc1ccc(NC(=O)Cn2nc(C(F)(F)F)c3c2CCCC3)cc1OC,-53.1%,–
CCOC(=O)Cc1ccc(NC(=O)N(Cc2ccc(CC)cc2)Cc2cn[nH]c2-c2ccc(OC)cc2)cc1,-29.3%,–
COCCNc1nc(NCc2cccc(Cl)c2)c2cnn(C)c2n1,-37.8%,–
COc1cccc(C2=CC(c3cc(Br)ccc3F)n3nnnc3N2)c1 (stereo not drawn),-35.3%,–
